Values joined by “and” are separate entries in the source; they are usually repeats but may differ in a detail not shown here. Equal entries are not always repeated. Unmarked numbers belong to inactive results. Records with an inconclusive call do not appear. Active and inactive are the calls of the source. Unless noted, calls follow the shape of the dose curve; as a rule, active = well fitted curve in the direction sought with a large enough effect in the repeat runs; inconclusive = weak or mixed curves; inactive = no such curve, though single readings can be large; an effect the other way counts as inactive or inconclusive.

Test [1] deals with Luciferin 4-monooxygenase (Photinus pyralis) (UniProt P08659). Briefly: qHTS assay to identify small molecule inhibitors of firefly luciferase (AID 1224835). Also: nearly all actives have a fitted effect of over 25% in size. Also: potency is read from the fitted curve at half-maximal effect. The gist of the method: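 Quantitative HTS format; KM concentrations of both substrates. Purified P. pyralis FLuc activity quantified from luminescence images.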
Sequence of Luciferin 4-monooxygenase (Photinus pyralis) (P08659 whole entry, looked up): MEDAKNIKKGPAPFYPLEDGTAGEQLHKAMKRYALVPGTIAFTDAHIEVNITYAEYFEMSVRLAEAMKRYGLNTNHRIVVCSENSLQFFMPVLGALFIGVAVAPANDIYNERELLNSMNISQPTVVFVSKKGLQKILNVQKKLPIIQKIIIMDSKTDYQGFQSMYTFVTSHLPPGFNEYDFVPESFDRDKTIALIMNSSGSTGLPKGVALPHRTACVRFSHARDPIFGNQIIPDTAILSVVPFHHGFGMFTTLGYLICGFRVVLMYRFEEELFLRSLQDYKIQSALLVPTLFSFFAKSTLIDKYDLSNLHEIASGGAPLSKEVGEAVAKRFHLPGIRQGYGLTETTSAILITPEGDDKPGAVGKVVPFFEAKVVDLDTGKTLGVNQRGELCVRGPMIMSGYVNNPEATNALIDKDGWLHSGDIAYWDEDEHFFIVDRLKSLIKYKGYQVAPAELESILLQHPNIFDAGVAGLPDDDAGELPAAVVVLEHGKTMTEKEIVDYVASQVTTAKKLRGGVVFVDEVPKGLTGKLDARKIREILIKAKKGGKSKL
In general terms: qHTS replaces the single test concentration by a dilution series.

Test [2] is described as follows: qHTS assay to identify small molecule agonists of the constitutive androstane receptor (CAR) signaling pathway - cell viability counter screen (AID 1224836). Also: nearly all actives have a fitted effect of over 45% in size. The gist of the method: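 HepG2-CYP2B6-hCAR, 2500 cells/well, 4 h pre-incubation; cpd 15 conc + PK11195 0.75 uM final; 23 h, 37 C/5% CO2; CellTiter-Fluor, fluorescence.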
Test [3] in a line: qHTS assay to identify small molecule antagonists of the constitutive androstane receptor (CAR) signaling pathway - cell viability counter screen (AID 1224837). Also: nearly all actives have a fitted effect of over 45% in size. The gist of the method: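 Using CellTiter-Fluor, viability is scored in HepG2 cells stably carrying hCAR and a 2.2kb CYP2B6 reporter after 23 hr compound exposure across 15 concentrations, with CITCO present at 50 nM.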

Test [4] concerns the target Nuclear receptor subfamily 1 group I member 3 (Homo sapiens) (UniProt Q14994). Briefly: qHTS assay to identify small molecule antagonists of the constitutive androstane receptor (CAR) signaling pathway (AID 1224838).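 Also: HepG2 cells stably expressing hCAR with CYP2B6 luciferase reporter stimulated by CITCO; nearly all actives have a fitted effect of over 40% in size.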 Also: potency is read from the fitted curve at half-maximal effect. The gist of the method:
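Reporter luminescence was quantified after 24 h exposure of hCAR/CYP2B6-2.2kb double-stable HepG2 cells to compounds at 15 concentrations in the presence of 50 nM CITCO final.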

Test [5] shares this target. Briefly: qHTS assay to identify small molecule agonists of the constitutive androstane receptor (CAR) signaling pathway (AID 1224839). Also: nearly all actives have a fitted effect of over 15% in size. Also: potency is read from the fitted curve at half-maximal effect. Summed up: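 HepG2-CYP2B6-hCAR cells, 2500/well, 4 h pre-incubation; compounds 15 conc.; PK11195 0.75 uM final; 24 h, 37 C/5% CO2; ONE-Glo luciferase read.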
Test [6] can be described thus: qHTS assay to identify small molecule antagonists of the estrogen related receptor signaling pathway with the pleiotropic PPARgamma coactivator (PGC) from Tox21 10K library - cell viability counter screen (AID 1224840; active = well fitted cell-killing curve with a large enough effect in the repeat runs, not every such curve was filed as active; also: nearly all actives have a fitted effect of over 40% in size). The gist of the method:
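Here the PGC/ERR cells serve as a cytotoxicity control: they are exposed to compounds for 17.5 hours at 37 C, and live-cell signal is quantified using CellTiter-Fluor fluorescence.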

Test [7] addresses Thyrotropin receptor (Homo sapiens) (UniProt P16473). Briefly: qHTS assay to identify small molecule agonists of the thyroid stimulating hormone receptor (TSHR) signaling pathway (AID 1224843; calls by dose curve; also: nearly all actives have a fitted effect of over 45% in size). Summed up: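 TSHR-expressing HEK293 cells (800 per well) were exposed to compounds for 30 min at room temperature. cAMP was then detected by HTRF competition with cAMP-d2 and anti-cAMP cryptate, read after 1 h at room temperature. Fifteen concentrations, triplicate.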

Test [8] in a line: qHTS assay to identify small molecule agonists of the hypoxia (HIF-1) signaling pathway - cell viability counter screen (AID 1224844; calls by dose curve; also: nearly all actives have a fitted effect of over 50% in size). Summed up:
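Multiplexed with the HRE beta-lactamase assay, this viability read used CellTiter-Glo luminescence (30 min, RT) on HRE-bla ME-180 cells treated 17 hrs with compounds in 0.5% dialyzed FBS medium.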

Test [9] in a line: qHTS assay to identify small molecule agonists of H2AX (AID 1224845; active = well fitted activation curve with a large enough effect in the signal ratio in the repeat runs, not every such curve was filed as active; the % refers to the signal ratio). Summed up:
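Wild-type CHO-K1 cells plated overnight, then exposed 3 hr at 37C to compounds at 15 concentrations (0.76% DMSO). Lysed, then HTRF anti-pH2AX(S139)-cryptate/anti-H2AX-d2 detection after 24 hr at room temperature; emissions 665 and 620 nm.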

Test [10] in a line: qHTS assay to identify small molecule agonists of the hypoxia (HIF-1) signaling pathway (AID 1224846; active = well fitted activation curve with a large enough effect in the signal ratio in the repeat runs, not every such curve was filed as active; the % refers to the signal ratio). The gist of the method: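 Hypoxia-pathway activation was scored as increased beta-lactamase from an HRE-controlled reporter in ME-180 cells; plated at 2,000 cells per well with 0.5% dialyzed FBS, they were exposed 17 hrs to compounds and then given CCF4-AM.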
The nature of test [11]: qHTS assay to identify small molecule agonists of H2AX - cell viability counter screen (AID 1224847; calls by dose curve; also: top concentration of the series differs between compounds; nearly all actives have a fitted effect of over 30% in size). Summed up:
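Cells plated first: CHO-K1, 1000 per well in 10% FBS medium, incubated overnight at 37C. Then 15-point compound titration added (final DMSO 0.76%) for 3 hr. Finally CellTiter-Glo added and luminescence read.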

The nature of test [12]: qHTS RealTime-Glo MT Cell Viability Assay in HepG2 cells - 24 hour (AID 1224867). Also: nearly all actives have a fitted effect of over 50% in size. The gist of the method: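 qHTS, HepG2, 600 cells/well, RealTime-Glo (NanoLuc + prosubstrate) added with cells; 5 h preincubation; DMSO compound addition; 37 C; luminescence at 0/8/16/24/32/40 h.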
Test [13] can be described thus: qHTS RealTime-Glo MT Cell Viability Assay in HEK293 cells - 32 hour (AID 1224868). Also: nearly all actives have a fitted effect of over 50% in size. Also: potency is read from the fitted curve at half-maximal effect. Summed up: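 Assay medium contained NanoLuc luciferase plus cell-permeant prosubstrate, added with HEK293 cells at 600 cells/well. After 5 h at 37 C/5% CO2 compounds were added; plates stayed at 37 C for 40 h with serial luminescence reads.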
A short description of test [14]: A CellTox Green Cytotoxicity Assay to monitor cytotoxicity in HEK293 cells - 0 hour (AID 1224869). Also: nearly all actives have a fitted effect of over 50% in size. The gist of the method:
(§1)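 Seeding of HEK293 cells together with cytotoxicity dye preceded a 5 h incubation at 37 C/5% CO2. Test compounds in DMSO were then added and fluorescence monitored across 40 h.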

A short description of test [15]: qHTS RealTime-Glo MT Cell Viability Assay in HepG2 cells - 40 hour (AID 1224870). Also: nearly all actives have a fitted effect of over 50% in size. The gist of the method:
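HepG2 cells mixed with RealTime-Glo MT reagents (NanoLuc plus cell-permeant prosubstrate) were seeded at 600 cells/well, incubated 5 h at 37 C/5% CO2, then pinned with compounds in DMSO; nonlytic luminescence tracked viability during 40 h treatment.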

Test [16] is described as follows: A CellTox Green Cytotoxicity Assay to monitor cytotoxicity in HEK293 cells - 40 hour (AID 1224871). Also: nearly all actives have a fitted effect of over 45% in size. Also: potency is read from the fitted curve at half-maximal effect. Summed up: as §1
Test [17] is described as follows: qHTS assay to identify small molecule antagonists of the estrogen related receptor signaling pathway with the pleiotropic PPARgamma coactivator (PGC) from Tox21 10K library (AID 1224841; call rule not given here). Summed up: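 Each well held 2,000 PGC/ERR cells, pre-incubated six hours (37 C, 5% CO2). Test substances in DMSO were added by pin tool and left for 18 h at 37 C before luciferase detection by One-Glo.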

Test [18] is described as follows: qHTS assay to identify small molecule agonists of the estrogen related receptor signaling pathway with the pleiotropic PPARgamma coactivator (PGC) from Tox21 10K library (AID 1224842). Also: nearly all actives have a fitted effect of over 15% in size. The gist of the method:
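PGC/ERR reporter cells (NTP line) were seeded 2,000 per well, rested 6 h at 37 C/5% CO2, then pin-dosed with compounds in DMSO for 18 h at 37 C; luciferase read by One-Glo luminescence after 30 min at room temperature.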

Test [19] in a line: qHTS assay to identify small molecule antagonists of the estrogen related receptor (ERR) signaling pathway from Tox21 library (AID 1224848). Also: nearly all actives have a fitted effect of over 50% in size. Summed up:
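Cells: ERR line, 2,000/well; 6 h preincubation 37 C/5% CO2. Cpd in DMSO via pin tool; 18 h, 37 C. ONE-Glo, 30 min RT, luminescence.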

The nature of test [20]: qHTS assay to identify small molecule agonists of the estrogen related receptor (ERR) signaling pathway from Tox21 library (AID 1224849; calls by dose curve; also: nearly all actives have a fitted effect of over 15% in size). To be noted: ERR reporter cell line, ONE-Glo luciferase, 18 h. Summed up:
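Six hours post-seeding at 37 C/5% CO2, ERR cells receive DMSO-solubilised compounds; after 18 h at 37 C, ONE-Glo reagent is applied and luminescence recorded.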
% is scaled to controls: 0 for no effect and ±100 for the full control effect.

Sequence of Nuclear receptor subfamily 1 group I member 3 (Homo sapiens) (Q14994 whole entry, looked up): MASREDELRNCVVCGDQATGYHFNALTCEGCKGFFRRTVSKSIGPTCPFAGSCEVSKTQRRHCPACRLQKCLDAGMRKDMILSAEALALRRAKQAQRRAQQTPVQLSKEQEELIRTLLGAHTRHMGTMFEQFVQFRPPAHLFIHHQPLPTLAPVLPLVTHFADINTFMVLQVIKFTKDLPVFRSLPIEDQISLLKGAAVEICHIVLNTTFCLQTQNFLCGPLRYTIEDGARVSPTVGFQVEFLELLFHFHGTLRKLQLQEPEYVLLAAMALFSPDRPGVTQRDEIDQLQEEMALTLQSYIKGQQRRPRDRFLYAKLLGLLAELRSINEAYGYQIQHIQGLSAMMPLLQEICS
Sequence of Thyrotropin receptor (Homo sapiens) (P16473 whole entry, looked up): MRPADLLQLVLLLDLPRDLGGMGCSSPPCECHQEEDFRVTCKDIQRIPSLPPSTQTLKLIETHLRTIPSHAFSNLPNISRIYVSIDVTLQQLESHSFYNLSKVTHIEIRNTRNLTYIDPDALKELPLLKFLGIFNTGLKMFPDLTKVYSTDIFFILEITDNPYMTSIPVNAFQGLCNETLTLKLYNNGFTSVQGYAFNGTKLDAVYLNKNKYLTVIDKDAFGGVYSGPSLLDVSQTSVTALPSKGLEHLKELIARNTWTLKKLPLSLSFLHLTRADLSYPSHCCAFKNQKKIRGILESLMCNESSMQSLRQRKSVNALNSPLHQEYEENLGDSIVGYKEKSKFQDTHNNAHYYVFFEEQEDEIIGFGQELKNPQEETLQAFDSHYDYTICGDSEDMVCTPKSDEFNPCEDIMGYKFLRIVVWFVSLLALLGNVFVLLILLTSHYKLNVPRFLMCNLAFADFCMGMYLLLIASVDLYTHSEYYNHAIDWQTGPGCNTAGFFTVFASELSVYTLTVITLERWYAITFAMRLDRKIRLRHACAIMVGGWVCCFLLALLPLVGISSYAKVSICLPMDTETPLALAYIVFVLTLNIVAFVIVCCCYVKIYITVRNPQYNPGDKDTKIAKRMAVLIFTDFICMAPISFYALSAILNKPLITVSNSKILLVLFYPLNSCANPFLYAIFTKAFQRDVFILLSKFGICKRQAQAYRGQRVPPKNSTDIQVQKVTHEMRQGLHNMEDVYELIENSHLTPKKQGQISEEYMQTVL

With `Clc1ccc(Sc2cc(Cl)c(Cl)cc2Cl)cc1`, the Potency result in test [1], in [2], in test [3], in test [4], in test [5] and in test [6] was “inactive” throughout. Also, the Potency result in test [7], in test [8], in test [9], in test [11], in test [12] and in test [13] was “inactive” in each case. Besides, the Potency entry in test [14], in test [15] and in test [16] was “inactive” in each case. Also, in test [10], the molecule was classed as inactive.
For the molecule `CN(Cc1cnc2nc(N)nc(N)c2n1)c1ccc(C(=O)N[C@@H](CCC(=O)O)C(=O)O)cc1`, the Potency entry in [1], in test [2], in [3], in test [5], in test [6] and in test [7] was “inactive” each time. Moreover, the Potency entry in test [8], in [12], in test [14], in [15] and in [16] was “inactive” each time. For the same molecule, the Potency in test [4] is 48.6 nM (active) and 75 nM (active); in [13] it was 110 nM (active) and 67.4 nM (active).
Take `CC1=CC(C)(C)Nc2ccccc21`: the Potency result in test [1], in test [2], in [3], in test [4], in test [5] and in [6] was “inactive” in each case. Further, the Potency result in test [17], in test [18], in test [8], in test [9], in [11] and in [19] was “inactive” each time. Moreover, the Potency entry in test [12], in test [13], in [14] and in test [15] was “inactive” each time. Further, in test [10], the result was inactive. In test [20] (at 92.4 µM (top of the series)), the activity change, positive = activation is 1.56% and -18.3%.
As for `C=CC(C)(O)CCC=C(C)C` (stereo unspecified), the Potency result in [1], in test [2], in test [3], in [4], in test [5] and in test [6] was “inactive” each time. The Potency entry in [7], in [8], in [9], in test [12], in test [13] and in test [14] was “inactive” each time. Further, the Potency entry in test [15] and in test [16] was “inactive” throughout. Also, the molecule was called inactive in test [10].
Take `CC(=O)[C@H]1CC[C@H]2[C@@H]3CC=C4C[C@@H](O)CC[C@]4(C)[C@H]3CC[C@]12C`: the Potency entry in test [1], in test [2], in test [3], in test [4], in [5] and in test [6] was “inactive” each time. The Potency result in [17], in test [18], in [7], in [8], in [9] and in test [11] was “inactive” in each case. The Potency result in test [19], in [12], in test [13], in [14] and in test [16] was “inactive” in each case. Besides, the outcome in [10] was inactive. Moreover, the activity change, positive = activation is -14.3% in test [20] (at 42.5 µM (top of the series)) and -23.4% in [20] (at 92.4 µM (top of the series)).
With `COc1ccc(-c2coc3cc(O)cc(O)c3c2=O)cc1`, the Potency in test [1] was 6.38 µM (active) and 5.03 µM (active); in test [5] it was 15.5 µM (active) and 27.3 µM (active); in test [13], 44 µM (active) and 49 µM (active). Moreover, the Potency result in [2], in test [3], in test [4], in test [6], in test [7] and in test [8] was “inactive” throughout. Besides, the Potency entry in [9], in [12], in test [14] and in [16] was “inactive” in each case.
For the molecule `CCCCCCCCCCCCO`, the Potency in test [1] was 31.3 µM (active); in test [16], 4.84 µM (active). Besides, the Potency result in test [2], in test [3], in [4], in [5], in test [6] and in [7] was “inactive” throughout. The Potency result in [8], in [9], in test [11], in test [12], in [13] and in [14] was “inactive” in each case. Further, the Potency entry in test [15] is “inactive”. Also, in [10], the call was inactive.

The values above are taken from PubChem BioAssay (Tox21).
